Compound activity as filed in PubChem BioAssay.
Most compounds without a hit are left out; they make up all but 7.2% or so of the library.
3T3 cytotox – Cytotoxic Profiling in NIH 3T3 Cell Line of Diverse Libraries Using Quantitative High-Throughput Screening; NIH 3T3 viability, CellTiter-Glo ATP luminescence, 48-72 h; 94,000 tested, 4.3% active; Potency, µM (titrated, usually from 96.7 µM), for inactives: at the highest dose activity change, negative = cytotoxicity, actives largely listed as inhibitors; also: nearly all actives have a fitted effect of over 55% in size
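Cells were seeded at 400 per well, treated with pin-transferred compound, and kept 48 or 72 hr at 37 °C before CellTiter-Glo addition and luminescence imaging of cellular ATP.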
HEK293 tox – Cytotoxic Profiling in HEK 293 Cell Line of Diverse Libraries Using Quantitative High-Throughput Screening. HEK 293 viability, ATP luminescence (CellTiter-Glo), 48-72 h. Potency, µM (series often up to 115 µM), for the others: at the top dose activity change, negative = cytotoxicity, most hits filed as inhibitors. 94,000 tested, 6.6% active; also: nearly all actives have a fitted effect of over 60% in size
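Read-out: CellTiter-Glo ATP luminescence. Cells: HEK 293, 250 cells/well. Exposure: 48 or 72 hr, 37 degree Celsius.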
SNCA viab count – GF-AFC viability counterscreen for inhibitors of alpha-synuclein gene (SNCA) expression; HEK-293-SNCA-luc viability, GF-AFC fluorescence, 24 h; AID 1671193, 2021; Potency, µM (highest dose often 57.1 µM), without a hit: at the highest dose activity change, negative = cytotoxicity, actives largely listed as cytotoxic; 150,000 tested, 0.12% active;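 also: 0% = DMSO-treated cells and -100% = medium-only wells without cells; nearly all actives have a fitted effect of over 30% in size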
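HEK-293-SNCA-luc cells (1500/well) plated 24 h, then exposed 24 h to a dilution series; GF-AFC added 30 min at 37C, fluorescence 405/540 nm; normalised to medium-only and DMSO wells, Hill fit.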
hNpr1 antagonist – Natriuretic polypeptide receptor (hNpr1) antagonism - Primary qHTS. Atrial natriuretic peptide receptor 1 (Homo sapiens), P16066. HEK293 hNpr1 GloSensor cGMP, ANP-stimulated luminescence. Potency, µM (highest dose often 46.3 µM), for inactives: at the top dose activity change, negative = inhibition, usual class: inhibitors. 76,000 tested, 1.6% active; calls by dose curve; also: nearly all actives have a fitted effect of over 60% in size
Target sequence (P16066 whole entry, looked up): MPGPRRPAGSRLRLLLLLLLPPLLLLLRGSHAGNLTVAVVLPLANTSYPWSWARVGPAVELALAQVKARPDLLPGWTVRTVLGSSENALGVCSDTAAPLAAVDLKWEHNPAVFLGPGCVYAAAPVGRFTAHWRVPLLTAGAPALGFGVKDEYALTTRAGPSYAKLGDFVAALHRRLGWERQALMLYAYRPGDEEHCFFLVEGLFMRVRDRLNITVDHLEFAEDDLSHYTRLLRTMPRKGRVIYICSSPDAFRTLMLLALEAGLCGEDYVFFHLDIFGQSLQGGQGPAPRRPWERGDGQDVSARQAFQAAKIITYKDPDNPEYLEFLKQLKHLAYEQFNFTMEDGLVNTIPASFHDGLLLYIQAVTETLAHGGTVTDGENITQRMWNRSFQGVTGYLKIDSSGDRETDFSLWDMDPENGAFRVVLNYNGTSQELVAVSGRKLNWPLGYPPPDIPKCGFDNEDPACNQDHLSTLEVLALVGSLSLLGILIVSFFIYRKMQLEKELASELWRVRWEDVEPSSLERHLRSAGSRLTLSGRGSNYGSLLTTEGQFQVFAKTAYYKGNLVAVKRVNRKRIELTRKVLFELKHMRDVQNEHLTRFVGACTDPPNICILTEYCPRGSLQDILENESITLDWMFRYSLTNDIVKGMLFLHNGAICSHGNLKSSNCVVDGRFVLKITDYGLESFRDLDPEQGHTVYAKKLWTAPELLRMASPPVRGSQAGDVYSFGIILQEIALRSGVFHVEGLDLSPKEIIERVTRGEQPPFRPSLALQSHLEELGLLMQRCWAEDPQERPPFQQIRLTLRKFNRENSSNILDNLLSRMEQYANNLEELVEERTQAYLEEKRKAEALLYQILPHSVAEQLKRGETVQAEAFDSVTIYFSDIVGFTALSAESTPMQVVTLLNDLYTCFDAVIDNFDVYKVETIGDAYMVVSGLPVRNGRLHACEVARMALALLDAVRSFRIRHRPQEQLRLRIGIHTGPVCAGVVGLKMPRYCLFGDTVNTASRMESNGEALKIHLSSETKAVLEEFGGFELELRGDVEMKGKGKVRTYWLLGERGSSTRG
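HEK293 cells stably expressing human Npr1 and cGMP GloSensor pGS-40F, loaded 2 h with 2% GloSensor reagent, given compound 30 min at room temperature. Luminescence read before and 20 min after 0.1 nM hNppA.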
FLuc inh – Firefly luciferase inhibition profiling of diverse chemical library using quantitative high-throughput screening; purified P. pyralis luciferase, luminescence, biochemical; Potency, µM (titrated, usually from 115 µM), actives largely listed as inhibitors; 76,000 tested, 2.5% active; also: nearly all actives have a fitted effect of over 65% in size
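FLuc 10nM, D-luciferin 10uM, ATP 10uM, Mg acetate 10mM, Tris acetate pH 7.5, Tween/BSA; cpd qHTS; enzyme added last; CCD luminescence.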
SNCA expr inh – Primary qHTS assay for inhibitors of alpha-synuclein gene (SNCA) expression; HEK-293 SNCA-luciferase knock-in, luminescence, 24 h; 140,000 tested, 0.17% active; AID 1671194, 2021; Potency, µM (top dose mostly 57.2 µM), for inactives: at the top dose activity change, negative = inhibition, actives largely listed as inhibitors;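 also: plate controls were DMSO cells for no effect and cell-free wells for full effect; nearly all actives have a fitted effect of over 45% in size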
Active calls of the source: *; i = inactive; u = inconclusive; x = not tested or not shown; ! = not confirmed by another sample; [ ] = remark or other dose. Unless noted, calls follow the shape of the dose curve; as a rule, active = well fitted curve in the direction sought with a large enough effect; inconclusive = small, poorly fitted or top-dose-only effect, or another doubt; inactive = no such curve, though single readings can be large; an effect the other way counts as inactive or inconclusive. Unless noted, % is scaled to controls: 0 for no effect and ±100 for the full control effect; potency is read from the fitted curve at half-maximal effect.

SMILES	3T3 cytotox	HEK293 tox	SNCA viab count	hNpr1 antagonist	FLuc inh	SNCA expr inh
CCCn1ncc(N2CCC(C(=O)N(CCc3ccncc3)CC3CCCO3)CC2)cc1=O (stereo unspecified)	-0.4%	-11.3%	-3.1%	x	x	-13.7%
COCCn1ccc2c(C3=CCOCC3)nc(-c3ccc4cn[nH]c4c3)cc21	u	u	0.8%[87.6 µM]	-1.5%[70.6 µM]	i	11.8%[87.6 µM]
COCCNC(=O)c1nc(-c2c(C)cccc2C)c2ccccn12	u	35.5µM*	6.6%[87.6 µM]	-0.6%[70.6 µM]	i	-19.2%[87.6 µM]
CCCCOc1c(CNC2(CO)CCCC2)cccc1OC	-23.7%	-28.2%	9.0%	2.7%	i	-19.6%
C=C(C(=O)O)C1CCC2(C)CCC(O)C(=C)C2C1 (stereo unspecified)	x	x	-5.7%	x	x	x
CN(C)c1ccc(-c2ccnc(N[C@H]3CO[C@H]4[C@@H]3OC[C@H]4OC(=O)Nc3cccc(C(F)(F)F)c3)n2)cc1	u	31.6µM*	-15.9%	-15.1%	i	22.5%
Cc1ccc(C)c(-c2cc3c(=O)n(CCNC(=O)c4ccc(C#N)cc4)ccn3n2)c1	u	12.6µM*	-17.9%	-23.3%	i	-21.1%
O=C(c1nc2cccnc2n(C2CC2)c1=O)N1CCCC1	-0.7%[138 µM]	i	4.9%[87.6 µM]	x	x	17.2%[87.6 µM]
CCCCCNC(=O)C1CCCN1Cc1ccc(-c2cccc(OC)c2)cc1 (stereo unspecified)	39.8µM*	22.4µM*	-6.6%	x	x	-26.0%
COc1ccc(-c2[nH]nc3ncc(-c4ccc(CO)cc4)nc23)cc1F	28.2µM*	35.5µM*	x	-0.1%[70.6 µM]	i	x
CS(=O)(=O)N1CCCN(C(=O)Cc2ccc(OC(F)(F)F)cc2)c2ccccc21	u	u	-15.1%	-0.5%	i	-12.6%
COc1ccccc1-c1ccc(CN2CCC(N[S+](=O)([O-])c3c(C)noc3C)C2)cc1 (stereo unspecified)	u	44.7µM*	x	x	x	x
Cc1cnc(CCNS(=O)(=O)c2cccc(F)c2)n1Cc1ccccc1	u	u	0.4%	x	x	15.1%
Cc1nn(-c2ccc(F)cc2)c(C)c1[C@@H]1C=C[C@@H](NC(=O)c2ccco2)C1	u	u	-9.9%[87.6 µM]	u	u	89.1%[87.6 µM]
CCOC(=O)C1(Cc2cccc(Cl)c2)CCCNC1 (stereo unspecified)	u	-17.1%	-3.1%	1.1%	i	5.9%
CN1CCC2(C1)CN(CC1CCOCC1)c1ccc(C(=O)NCCCO)cc12 (stereo unspecified)	89.1µM*	u	1.8%[87.6 µM]	-1.0%[70.6 µM]	i	15.5%[87.6 µM]
CCCC(=O)Nc1ccccc1-c1cccc(NC(C)=O)c1	-0.7%	2.1%	-2.7%	4.8%	i	10.2%
O=C(Nc1cccc(C(F)(F)F)c1)c1nc2c(o1)CCN(CC1CC1)CC2	u	u	5.0%[87.6 µM]	-0.3%[70.6 µM]	i	-17.2%[87.6 µM]
Cc1cc(C)cc(-c2ccc(CN3CCCC(N[S+](=O)([O-])c4c(C)noc4C)C3)cc2)c1 (stereo unspecified)	35.5µM*	25.1µM*	4.2%	x	x	9.2%
OCC1CN(Cc2ccccc2)CC12CCN(C1CCC1)CC2 (stereo unspecified)	-20.4%	-26.6%	-13.7%[12.5 µM]	2.3%	i	8.5%
CC(C)(C)c1ccc(NC(=O)O[C@@H]2CO[C@H]3[C@@H]2OC[C@@H]3Nc2nccc(-c3ccccc3)n2)cc1	-26.9%	-27.5%	3.5%	1.4%	i	2.5%
COc1ncccc1-c1nc(-c2c(C)noc2C)cc2c1cc(-c1ccccc1)n2C	25.1µM*	28.2µM*	-27.8%[87.6 µM]	-24.2%[70.6 µM]	i	-22.4%[87.6 µM]
COCCNC(=O)C1CCCN(Cc2cccc(-c3ccccc3OC)c2)C1 (stereo unspecified)	u	u	-10.6%	x	x	-13.2%
CCN(Cc1noc(CC(C)C)n1)C(=O)c1cnc(-c2ccccn2)[nH]c1=O	u	u	-17.3%	-1.5%	i	-12.3%
Cc1nc(CN2CCN(CC3(O)CCNC3)CC2)cs1 (stereo unspecified)	4.0%	-2.8%	-5.2%	0.2%	i	-23.8%
SMILES	3T3 cytotox	HEK293 tox	SNCA viab count	hNpr1 antagonist	FLuc inh	SNCA expr inh
Cc1cc(C)c(CNC(=O)c2nc(-c3cccc(F)c3)cc3c2ccn3C(C)C)c(=O)[nH]1	u	31.6µM*	u	-7.4%[70.6 µM]	i	u
COc1ccc(C(=O)N[C@H]2CO[C@H]3[C@@H]2OC[C@@H]3n2cc(-c3ccccc3)nn2)cc1	u	u	-26.6%[87.6 µM]	-28.9%[70.6 µM]	i	29.1%[87.6 µM]
COCCN(C)Cc1nc(Cc2ccccc2Cl)no1	2.1%	i	1.5%	3.3%	i	-29.0%
CN1C[C@H](C(=O)Nc2cccc(Cl)c2)C[C@H]1c1cccc(C(F)(F)F)c1	31.6µM*	35.5µM*	-29.1%[87.6 µM]	-22.1%[70.6 µM]	i	u
O=C(c1cc2n(n1)CC(c1ccc3c(c1)OCO3)OC2)N1CCCCC1 (stereo unspecified)	39.8µM*	35.5µM*	-9.0%	-7.3%	i	-18.2%
Cn1nccc1-c1ccc2ncn(-c3ccc(F)cc3F)c(=O)c2n1	u	63.1µM*	-17.4%[87.6 µM]	2.3%[70.6 µM]	i	-16.0%[87.6 µM]
COc1ccc(F)cc1-c1ccc(CN2CCC(NC(=O)c3ccc(Cl)nc3)C2)cc1 (stereo unspecified)	31.6µM*	31.6µM*	x	x	x	x
COc1cccc(CNC(=O)c2cc(-c3cccc(C(F)(F)F)c3)nc3c2cnn3C)c1	-3.3%	i	-6.5%	x	x	0.8%
CC1=C(CCC(C)O[C@@H]2O[C@H](CO)[C@@H](O)[C@H](O)[C@H]2O)C(C)(C)CCC1=O (stereo partly specified)	x	x	17.0%	x	x	x
CN1C[C@H](C(=O)N2CCN(c3ccccn3)CC2)C[C@H]1c1cccc(C(F)(F)F)c1	u	89.1µM*	-17.3%[87.6 µM]	-28.0%[70.6 µM]	i	-1.5%[87.6 µM]
O=C(Nc1ccccc1)N1CCC2(CC1)SCC(=O)N2c1ccc(Cl)cc1	u	u	8.0%	-3.8%	22.4µM*	63.6%
O=C(N[C@H]1C[C@H]2C(=O)Nc3ccc(-c4cccs4)cc3C(=O)N2C1)c1ccccc1	u	31.6µM*	-28.4%[87.6 µM]	u	i	u
COc1ccc(-c2cnc3[nH]cc(CC(=O)N4CCC(OC)CC4)c3c2)cc1	u	u	-21.6%[87.6 µM]	-13.1%[70.6 µM]	22.4µM*	10.2%[87.6 µM]
